This excerpt belongs to a sample that is enriched for hits.
BLM helicase inh: Bloom syndrome helicase (human) inhibition; hit rate 0.2% among 350,000; P54132; recombinant BLM DNA unwinding, fluorescence dequenching; Potency, µM (top dose mostly 56.1 µM), most hits filed as inhibitors; AID 2528; also: nearly all actives have a fitted effect of over 35% in size
APEX1 inh: APE1 (human) endonuclease inhibition; P27695; recombinant APE1, TAMRA/BHQ-2 abasic DNA cleavage fluorescence; Potency, µM (titrated, usually from 65.8 µM), usual class: inhibitors; hit rate 0.35% among 350,000; AID 2517; also: nearly all actives have a fitted effect of over 55% in size
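Incision of a quenched TAMRA/BHQ-2 THF abasic-site duplex (50 nM) by 0.75 nM APE1, after 15 min compound preincubation, measured as fluorescence increase over three 60 s reads. Values normalized to buffer, DMSO and NSC13755 control wells.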
JMJD2E inh: blocks human JMJD2E demethylase activity | JMJD2E catalytic domain, FDH-coupled NADH fluorescence (FDH is formaldehyde dehydrogenase) | Potency, µM (titrated, usually from 57.1 µM), most hits filed as inhibitors | hit rate 1.6% among 230,000; active = well fitted inhibition curve with a large enough effect, not every such curve was filed as active; inconclusive = small, poorly fitted or top-dose-only effect, or another doubt; inactive = no such curve, though single readings can be large or run the other way; also: nearly all actives have a fitted effect of over 50% in size
Target sequence (B2RXH2 1-337 limits assumed): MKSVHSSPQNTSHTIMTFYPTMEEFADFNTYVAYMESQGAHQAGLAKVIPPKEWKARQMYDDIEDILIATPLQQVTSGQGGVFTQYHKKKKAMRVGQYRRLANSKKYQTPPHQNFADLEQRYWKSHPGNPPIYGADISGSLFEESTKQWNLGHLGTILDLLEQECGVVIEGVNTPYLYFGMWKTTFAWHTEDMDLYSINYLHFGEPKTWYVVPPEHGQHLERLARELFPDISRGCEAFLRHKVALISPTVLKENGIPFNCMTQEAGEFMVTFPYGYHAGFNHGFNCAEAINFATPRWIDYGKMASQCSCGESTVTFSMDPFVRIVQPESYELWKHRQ
RECQ1 inh-1: blocks DNA unwinding by human RECQ1; P46063; RECQ1 DNA unwinding, red fluorescence kinetic read; Potency, µM (series often up to 57.3 µM), actives largely listed as inhibitors; hit rate 0.54% among 240,000; AID 2549; also: nearly all actives have a fitted effect of over 30% in size
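RECQ1T1 50 nM; forked duplex (20 bp + 30-nt ss tails) 200 nM, ATP 2 mM final; pH 8.0, 2 mM MgCl2, 2.5 ug/ml poly(dI-dC); 15 min compound preincubation; discontinuous kinetic read over 2 h at RT.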
L3MBTL1 block: inhibitors of human L3MBTL1; Q9Y468; AlphaScreen L3MBTL1–H3K9me1 peptide binding; Potency, µM (highest dose often 57.1 µM), actives largely listed as inhibitors; hit rate 0.66% among 230,000; AID 485360; also: nearly all actives have a fitted effect of over 60% in size
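AlphaScreen proximity signal between nickel-chelate acceptor and streptavidin donor beads (final 10 ug/mL) reports binding of 50 nM L3MBTL1 to 75 nM biotin-H3 K9me1 peptide; complex incubated with compounds 30 min at room temperature; cefsulodin titration as control.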
RECQ1 inh conf: confirmation of human RECQ1 helicase inhibitors | Potency, µM (highest dose often 229 µM), usual class: inhibitors | shares compounds with RECQ1 inh-1 | hit rate 28% among 610 | RECQ1 helicase DNA unwinding, fluorescence; also: nearly all actives have a fitted effect of over 45% in size
ADP FP counter: displaces ADP in a fluorescence polarization counter-screen for RECQ1 hits. shares compounds with RECQ1 inh-1. Potency, µM (titrated, usually from 228 µM), most hits filed as inhibitors. ADP fluorescence polarization displacement counterscreen. hit rate 27% among 530. AID 2711; also: nearly all actives have a fitted effect of over 45% in size
RECQ1 inh-2: confirmation of human RECQ1 helicase inhibitors; Potency, µM (doses to about 119 µM), hits mostly inhibitors; recombinant RECQ1 DNA unwinding, red fluorescence; hit rate 15% among 1,100; shares compounds with RECQ1 inh-1; AID 504841; also: nearly all actives have a fitted effect of over 50% in size
Each line names hits and unclear results; the compound was inactive in the other large screens (follow-up assays come after a bar, where shown). Unless noted, calls follow the shape of the dose curve; as a rule, active = well fitted curve in the direction sought with a large enough effect; inconclusive = small, poorly fitted or top-dose-only effect, or another doubt; inactive = no such curve, though single readings can be large; an effect the other way counts as inactive or inconclusive.

O=c1cc(-c2ccccc2)nc2nc(-c3ccco3)[nH]n12	JMJD2E inh inconclusive, RECQ1 inh-1 25µM | RECQ1 inh-2 inactive
CSc1ccc(C2C(C#N)=C(N)Oc3c2ccc(=O)c2c(C)oc(C)c32)cc1 (centres undefined)	APEX1 inh inconclusive, JMJD2E inh inconclusive, RECQ1 inh-1 inconclusive, L3MBTL1 block inconclusive | RECQ1 inh-2 inconclusive
Cc1onc(-c2c(F)cccc2Cl)c1C(=O)OCC(=O)c1c[nH]c2ccccc12	APEX1 inh inconclusive, RECQ1 inh-1 22µM (no result: L3MBTL1 block) | RECQ1 inh-2 inactive
Cc1cccc(N2CCN(S(=O)(=O)c3ccc4c(c3)CCN4C(=O)CCC(=O)O)CC2C)c1 (centres undefined)	none (no result: L3MBTL1 block) | RECQ1 inh conf inconclusive | ADP FP counter inconclusive
Cc1ccc(CNS(=O)(=O)c2ccc3c(c2)CCN3C(=O)CCCC(=O)O)cc1	none (no result: L3MBTL1 block) | RECQ1 inh conf inactive | ADP FP counter inactive
CCOC(=O)C(=O)Nc1nnc(SCc2ccc(F)cc2)s1	none
COc1ccc(S(=O)(=O)Nc2cc(SCC(=O)O)c(O)c3ccccc23)cc1	none (no result: JMJD2E inh, RECQ1 inh-1, L3MBTL1 block)
CCN(C(=O)C1CCN(S(=O)(=O)c2ccc3c(c2)CCCN3C(C)=O)CC1)c1cccc(C)c1	none (no result: APEX1 inh, JMJD2E inh, RECQ1 inh-1, L3MBTL1 block)
O=C(O)CCC(=O)Nc1nc2nc(-c3ccccc3)cc(-c3ccccc3)n2n1	JMJD2E inh inconclusive | RECQ1 inh conf 35µM | ADP FP counter inconclusive
COc1ncnc2c1NC1=C(S2)C(=NCCC(=O)O)CC(C)(C)C1	BLM helicase inh inconclusive, APEX1 inh inconclusive, RECQ1 inh-1 inconclusive | RECQ1 inh-2 79µM
COc1ccc(CCn2c(=S)[nH]c3cc(C(=O)N4CCOCC4)ccc3c2=O)cc1OC	RECQ1 inh-1 35µM (no result: L3MBTL1 block) | RECQ1 inh-2 inactive
CCN(CC)S(=O)(=O)c1ccc(Cl)c(NC(=S)NC(=O)C2CCCC2)c1	none (no result: BLM helicase inh, JMJD2E inh, RECQ1 inh-1)
COc1ccc(/C=N/NC(=O)c2nn(-c3ccccc3)c(=O)c3c(N)scc23)cc1	APEX1 inh inconclusive, JMJD2E inh inconclusive, RECQ1 inh-1 25µM, L3MBTL1 block inconclusive | RECQ1 inh conf inactive | ADP FP counter inconclusive
O=C(CCc1ccc(S(=O)(=O)N2CCOCC2)cc1)N/N=C/c1ccc(F)cc1F	none
Oc1cc2c(cc1O)[C@@H]1c3ccc(O)c(O)c3OC[C@]1(O)C2	APEX1 inh 3.2µM, JMJD2E inh 14µM, RECQ1 inh-1 13µM (no result: L3MBTL1 block) | RECQ1 inh-2 inconclusive
COc1ccc(C)cc1N(CC(=O)N/N=C/c1ccccc1C(=O)O)S(=O)(=O)c1ccccc1	none (no result: L3MBTL1 block) | RECQ1 inh conf inactive | ADP FP counter inactive
O=S(=O)(Nc1nc2ccccc2nc1Nc1ccc(N2CCOCC2)cc1)c1cc(Cl)ccc1Cl	RECQ1 inh-1 inconclusive | RECQ1 inh-2 inactive
Cc1cccc(-n2c(Cc3ccccc3)n[nH]c2=S)c1	none
Nc1ncnc2c1ncn2COC(CO)CO	none (no result: BLM helicase inh, APEX1 inh, JMJD2E inh, RECQ1 inh-1, L3MBTL1 block) | RECQ1 inh conf inactive
Cc1cc(C)c2cccc(N)c2n1	JMJD2E inh inconclusive
O=C(N/N=C/c1ccccc1C(=O)O)c1ccc(COc2cccc3cccnc23)cc1	none | RECQ1 inh conf inactive | ADP FP counter inactive
CSc1ccc(NC(=O)NCCCN2CCC(Cc3ccccc3)CC2)cc1	none (no result: JMJD2E inh, RECQ1 inh-1, L3MBTL1 block)
C#CCn1c(=NC(=O)c2ccc(S(=O)(=O)N3CCCc4ccccc43)cc2)sc2cc(S(N)(=O)=O)ccc21	JMJD2E inh inconclusive | RECQ1 inh conf inactive | ADP FP counter inactive
O=C(Nn1c(Cc2ccccc2)nc2ccccc2c1=O)c1c(O)c2cccc3c2n(c1=O)CCC3	none | RECQ1 inh conf inconclusive | ADP FP counter inconclusive
COc1ccc(S(=O)(=O)Nc2ccc3c(c2)C(=O)N([C@H](C)CO)C[C@H](C)[C@@H](CN(C)S(=O)(=O)c2ccccc2)O3)cc1	none (no result: BLM helicase inh, JMJD2E inh, RECQ1 inh-1)
Cc1nn(Cc2ccc(F)cc2)c(C)c1NC(=O)c1cc(-c2ccco2)on1	RECQ1 inh-1 inconclusive | RECQ1 inh-2 inconclusive
